Shown are actives, neighbours in structure and some others; about 2.9% of the full set was active somewhere.
IP6K1 inhibitor = IP6K1 kinase inhibition; Q92551; IP6K1 kinase, ADP-Glo luminescence, 2 h; active compounds read low; activity change, % (series mostly up to about 58 µM); hit rate 0.81% among 140,000; in the data active = activity change below about -25%
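ADP-Glo luminescence measures ADP made by human IP6K1 during a 2 h RT reaction with ATP/IP6 (mix at 1.3 mM/130 uM); top library doses 57.5 and 19.1 uM final.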
KDM5B inhibitor = blocks human KDM5B histone demethylase activity. hit rate 2.6% among 220,000. Potency, µM (series often up to 57.7 µM), hits mostly inhibitors. KDM5B demethylase, FDH-coupled NADH fluorescence (FDH is formaldehyde dehydrogenase). Q9UGL1; note: nearly all actives have a fitted effect of over 70% in size
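Inhibition is measured as reduced NADH fluorescence generation from FDH coupling to formaldehyde release. Truncated KDM5BΔAP at 200 nM final acts on H3K4me3 peptide (12.5 µM in substrate mix) in pH 7.5 HEPES buffer with Tween-20, 30 min, room temperature.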
SNCA viab count = cell viability loss counter-screen | hit rate 0.12% among 150,000 | HEK-293-SNCA-luc viability, GF-AFC fluorescence, 24 h | Potency, µM (titrated, usually from 57.1 µM), usual class: cytotoxic; note: nearly all actives have a fitted effect of over 30% in size
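Cytotoxicity counterscreen: after 24 h compound treatment of genome-edited SNCA-luciferase HEK-293 cells, live-cell protease substrate GF-AFC read by fluorescence after 30 min; activity scaled between DMSO (0%) and medium-only (-100%), curves Hill-fitted.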
SNCA expr inh = inhibitors of alpha-synuclein (SNCA) gene expression; HEK-293 SNCA-luciferase knock-in, luminescence, 24 h; Potency, µM (highest dose often 57.2 µM), hits mostly inhibitors; hit rate 0.17% among 140,000; AID 1671194; note: nearly all actives have a fitted effect of over 45% in size
A number is an active result; 0 = inactive; ? = inconclusive; - = no result shown; [ ] = dose if it differs, or a comment. Unless noted, calls come from the whole dose curve; as a rule, active = well fitted curve in the direction sought with a large enough effect; inconclusive = small, poorly fitted or top-dose-only effect, or another doubt; inactive = no such curve, though single readings can be large; an effect the other way counts as inactive or inconclusive.

SMILES	IP6K1 inhibitor	KDM5B inhibitor	SNCA viab count	SNCA expr inh
O=C(NCC(F)(F)F)c1ccc2c(c1)C1(CCN(CC3CC3)C1)CN2Cc1ccccc1 (centres undefined)	0	20µM	0	0
CN1CCCC2(C1)CN(Cc1cccnc1)c1ccc(C(=O)Nc3ccc(F)cc3)cc12 (centres undefined)	0	0	0	0
COc1ncccc1-c1nccc2c(=O)cc(N(C)C3CCOCC3)oc12	0	0	0	0
CN(Cc1ccc(F)cc1)c1ccc2ncc(Nc3ccnc(N4CCOCC4)c3)n2n1	0	28.2µM	0	?
CC(=O)C1=C(C)N(C2CCCCC2)C(=O)C1(NC(=O)C1CCCCC1)C(F)(F)F (centres undefined)	-	0	-	-
COCCNCc1nc2c(n1Cc1ccccc1)C(=O)N(Cc1ccccc1C#N)CCN2	0	0	0	0
CN1CCN(c2cc(-c3cncc(N)c3)nc(N)n2)CC1	0	20µM	0	0
O=C(NCCc1csc(-c2ccncc2)n1)C1CNCCO1 (centres undefined)	0	28µM	0	0
COc1ccc(-c2nc(C3CC3)nc3c2CCN(Cc2ccsc2)CC3)cc1	0	79µM	?	?
O=C(Nc1ccc2oc(-c3cccc(F)c3)nc2c1)c1ccc2ccccc2c1	0	0[11.5 µM]	0	0
COc1ncccc1-c1cnc2n[nH]c(-c3ccccc3)c2n1	0	35µM	0	0
COc1ccc(CN2Cc3[nH]cnc3C[C@H]2c2nc(-c3ccc4ccccc4c3)no2)cc1	0	16µM	0	0
CN(CCC(O)c1ccccc1)C(=O)c1ccc2oc(-c3cccc(F)c3)nc2c1 (centres undefined)	0	22µM	0	0
O=C(c1cccc2[nH]ccc12)N1CC[C@@H]2COCCN(Cc3ccncc3)[C@@H]2C1	0	28µM	0	0
Cn1nnnc1C1CCCN(C(=O)c2cccc3[nH]ccc23)C1 (centres undefined)	0	32µM	0	0
O=C(NCCc1cccnc1)c1ccc(Cl)cc1Cl	-	0	-	-
COc1cccc([S+](=O)([O-])N2CCC3(COc4ccccc4C(=O)N3)C2)c1 (centres undefined)	0	32µM	0	0
O=C(NCc1cccs1)c1cc(-c2ccccc2)c2nncn2n1	0	-	0	0
Cc1cccc(OCC2(CNC(=O)c3cc(C)nn3C)C[C@@H](O)[C@@H](O)C2)n1 (some centres undefined)	0	32µM	0	0
c1ccc(-c2cnc3n[nH]c(-c4ccccc4)c3n2)cc1	0	?	0	0
O=C(c1cccc2[nH]ccc12)N1CC[C@@H]2COCCN(Cc3cccnc3)[C@@H]2C1	0	18µM	0	0
Cc1ccc(S(=O)(=O)N2CCC(n3cnnc3C)CC2)c(C)c1	0	0	0	0
CC(C)c1ccc(C2=NN(c3ccccc3)C(=O)CC2)cc1	-	0	-	-
CN(C)c1nc2c(c(=O)[nH]1)CCN(Cc1ccc(F)cc1F)CC2	0	0	0	0
O=C(c1noc(-c2ccc(F)cc2)n1)N1CCN(c2ccccc2F)CC1	0	32µM	0	?
SMILES	IP6K1 inhibitor	KDM5B inhibitor	SNCA viab count	SNCA expr inh
CNC(=O)c1cnn2cc(C)ccc12	0	32µM	0	0
CCc1nc2c(=O)n(CC(=O)N3CCN(c4cccc(C)c4C)CC3)nc(C)c2s1	0	0	0	0
O=S(=O)(C1CC1)N1CCC(Cc2noc(-c3ccccc3)n2)C1 (centres undefined)	0	0	0	0
O=C(NCc1ccc(F)cc1)C1CCCN1Cc1ccc(-c2cncnc2)cc1 (centres undefined)	0	-	0	0
O=C(O)Cn1ccc2cc(OCc3cccc(-c4cccc(C(F)(F)F)c4)c3)cnc21	0	?	0	0
Cc1ncc(-c2c(-c3ccccc3)ncn2CC(c2ccco2)N2CCCC2)[nH]1 (centres undefined)	0	25µM	0	0
O=C(NCc1cccc(F)c1)c1nc2c(o1)CCN(Cc1cc(F)ccc1F)CC2	0	32µM	0	0
O=C(C1CCCC1)N1CCCN(c2nc3ncccc3o2)CC1	0	28µM	0	0
CN(C)C(=O)c1ccnc2[nH]ccc12	0	126µM	?	0
Cn1nc(C2CCCN2)c2c(C(=O)N3CCOCC3)cc(C3CC3)nc21 (centres undefined)	0	?	0	0
COc1cc2c(cc1NS(C)(=O)=O)C(c1cccc3c1OCO3)CC(=O)N2 (centres undefined)	0	0	0	0
CN1CCC2(C1)CN(CC1CCOCC1)c1ccc(C(=O)NCCCO)cc12 (centres undefined)	0	35µM	0	0
O=C(NC1CC1)c1ccc2nnc(-c3cncc(Cl)c3)n2c1	0	-	0	0
O=C(NCCc1ccc(Cl)cc1)c1cc(-c2cccc(C(F)(F)F)c2)c2nncn2n1	0	79µM	0	0
COc1ccc(-c2nc(C3CC3)nc3c2CCN(CC2CCCCC2)CC3)cc1	0	25µM	0	0
COCC1CN(C(=O)c2nccn2C)CC12CCNCC2 (centres undefined)	0	25.1µM	0	0
COc1ccc(C)cc1Nc1nc(-c2cccc(Cl)c2)c2c(n1)-c1ccccc1OC2	0	0	0	0
O=C1NCC2(CCCN(C(=O)CCc3nc4ccccc4[nH]c3=O)C2)O1 (centres undefined)	0	22µM	0	0
CN1CCC2(C1)CN(CC1CCOCC1)c1ccc(C(=O)NCC(F)(F)F)cc12 (centres undefined)	0	35µM	0	0
CCOC(=O)CCCOc1cccn2c(=O)c(-c3cc(C)n(-c4cccc(C)c4)n3)c(C)nc12	0	28µM	0	0
COc1ccc(-c2ccc(C(=O)N3Cc4[nH]cnc4CC3C(=O)O)o2)cc1 (centres undefined)	0	28µM	0	0
COc1ccc(-c2ccnc(N[C@H]3CO[C@H]4[C@@H]3OC[C@@H]4NC(=O)NCc3ccccc3)n2)cc1	0	25µM	0	?
Cc1ccsc1-c1[nH]nc2ncc(-c3ccc(F)cc3)nc12	0	0	0	0
Cc1ccc(-c2ccc3nnc(CNC(=O)c4cccc5[nH]ccc45)n3n2)cc1	0	0	?	0
CC(C)n1cnnc1-c1nn(C)c2c1CN(C(=O)c1n[nH]c3ccccc13)CC2	0	0	0	0
SMILES	IP6K1 inhibitor	KDM5B inhibitor	SNCA viab count	SNCA expr inh
Cc1ccc2c(C(=O)N(C)C)cnn2c1	0	32µM	0	0
CCN(Cc1ccco1)C(=O)[C@@H]1CN(c2ncccn2)C[C@H]1COC	0	?	0	0
COc1cc2cc(CN3CCC[C@H]3CO)c(-c3cccc(Cl)c3)nc2cc1OC	0	25µM	0	0
CCCCCNC(=O)c1ccc(Cn2ccn3nc4c(c3c2=O)CCCC4)cc1	0	?	0	0
COc1ccc(C(=O)ON=C2c3ccccc3-c3ccccc32)cc1	-	0	-	-
Cc1ccc(-c2cc3c(=O)n(CCNC(=O)c4ccoc4)ccn3n2)cc1C	0	?	0	0
CCCc1noc(-c2ccn3c(CNC(=O)c4ccc(CC)cc4)nnc3c2)n1	0	25µM	0	0
COc1cccc(-c2cn3c(n2)N(C(=O)C2CCCC2)CCC3)c1	0	?	0	0
CN1C(=O)c2cccn2CC1CNC(=O)c1cc2ccccc2[nH]1 (centres undefined)	0	16µM	0	0
CC(=O)N1CCC(N2C[C@@H]3C[C@H](C2)c2c(NC(=O)NC4CCCCC4)ccc(=O)n2C3)CC1	0	?	0	0

From PubChem BioAssay
